Test results: PubChem BioAssay AID1159580 (chemical genetic matrix, 2015)
Hit rate of the full screen: of about 5,500 compounds, about 2,000 (36%) were called active. Inconclusive results (about 18%) are left out. Cut-off read from the data, not from the text of the source: active = normalized growth mostly below about 0.91 (no sharp cut-off); inconclusive = no clear call, values can overlap the other calls; inactive = mostly above about 0.92. Some of the results follow.

Assay: chemical genetic growth profiling, strain panel (AID 1159580);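 note: tested at 20 µM; growth read once vehicle control cultures reached saturation at 30 °C; 1 = growth at the plate median or of vehicle wells; lower values mean less growth of the strain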
Details: S. cerevisiae deletion strains, growth OD

Measured: normalized growth

CCC(C)C(=O)O[C@H]1C[C@H](O)C=C2C=C[C@H](C)[C@H](CC[C@@H](O)C[C@@H](O)CC(=O)O)C21 (stereo not given in full)
active: locus YDR137W, strain rgp1, stronger effect = lower value 1.3 [resistant]
inactive: locus YAL021C, strain ccr4, stronger effect = lower value 1.02 | locus YAL026C, strain drs2, stronger effect = lower value 1.03 | locus YAL030W, strain snc1, stronger effect = lower value 1 | locus YBL061C, strain skt5, stronger effect = lower value 1.01 | locus YBR009C, strain hhf1, stronger effect = lower value 0.966 | locus YBR023C, strain chs3, stronger effect = lower value 1.02 | locus YBR171W, strain sec66, stronger effect = lower value 1 | locus YBR231C, strain swc5, stronger effect = lower value 0.976 | locus YBR279W, strain paf1, stronger effect = lower value 1.02 | locus YCL011C, strain gbp2, stronger effect = lower value 1.02 | locus YCL016C, strain dcc1, stronger effect = lower value 1.03 | locus YCL061C, strain MRC1, stronger effect = lower value 1.01 | locus YCL069W, strain vba3, stronger effect = lower value 1.01 | locus YCR088W, strain abp1, stronger effect = lower value 1 | locus YDL005C, strain med2, stronger effect = lower value 1.03 | locus YDL040C, strain nat1, stronger effect = lower value 0.993 | locus YDR001C, strain nth1, stronger effect = lower value 1.01 | locus YDR069C, strain doa4, stronger effect = lower value 1.01 | locus YDR159W, strain sac3, stronger effect = lower value 0.937 | locus YDR195W, strain ref2 0.952 | locus YDR297W, strain sur2, stronger effect = lower value 1.01 | locus YDR334W, strain swr1, stronger effect = lower value 0.994 | locus YDR335W, strain msn5, stronger effect = lower value 1.02 | locus YDR392W, strain spt3, stronger effect = lower value 0.987 | locus YEL003W, strain gim4, stronger effect = lower value 1.02 | locus YEL037C, strain rad23, stronger effect = lower value 1.02 | locus YEL061C, strain CIN8 (second series), stronger effect = lower value 0.986 | locus YER015W, strain faa2, stronger effect = lower value 1 | locus YER016W, strain bim1, stronger effect = lower value 1.06 | locus YER111C, strain swi4, stronger effect = lower value 1.02 | locus YER155C, strain BEM2 (second series), stronger effect = lower value 1.02 | locus YFR010W, strain ubp6, stronger effect = lower value 0.995 | locus YGL167C, strain pmr1, stronger effect = lower value 1 | locus YGL173C, strain kem1, stronger effect = lower value 1.02 | locus YGL227W, strain vid30, stronger effect = lower value 1 | locus YGL240W, strain doc1, stronger effect = lower value 1.04 | locus YGL253W, strain hxk2, stronger effect = lower value 1.02 | locus YHR013C, strain ard1, stronger effect = lower value 1.02 | locus YHR027C, strain rpn1, stronger effect = lower value 1.01 | locus YHR030C, strain SLT2, stronger effect = lower value 0.977 | locus YHR079C, strain IRE1, stronger effect = lower value 0.975 | locus YHR142W, strain chs7, stronger effect = lower value 1.02 | locus YJL092W, strain hpr5, stronger effect = lower value 1.01 | locus YJL095W, strain BCK1 (second series), stronger effect = lower value 1.02 | locus YJL095W, strain BCK1, stronger effect = lower value 0.965 | locus YJL115W, strain asf1, stronger effect = lower value 1.01 | locus YJL129C, strain trk1, stronger effect = lower value 1.02 | locus YJL154C, strain vps35, stronger effect = lower value 1.01 | locus YJL164C, strain tpk1, stronger effect = lower value 1.01 | locus YJL166W, strain qcr8, stronger effect = lower value 0.992 | locus YJL187C, strain SWE1, stronger effect = lower value 1.01 | locus YJR066W, strain TOR1, stronger effect = lower value 0.907 | locus YKL160W, strain elf1, stronger effect = lower value 1.05 | locus YKR026C, strain gcn3, stronger effect = lower value 0.99 | locus YKR091W, strain srl3, stronger effect = lower value 1 | locus YLL001W, strain dnm1, stronger effect = lower value 0.961 | locus YLL026W, stronger effect = lower value 1 | locus YLL041C, strain sdh2, stronger effect = lower value 0.991 | locus YLR027C, strain aat2, stronger effect = lower value 1 | locus YLR113W, strain HOG1, stronger effect = lower value 1 | locus YLR221C, strain rsa3, stronger effect = lower value 0.998 | locus YLR258W, strain gsy2, stronger effect = lower value 1.03 | locus YLR262C, strain YPT6 (second series), stronger effect = lower value 1.12 | locus YLR320W, strain mms22, stronger effect = lower value 0.963 | locus YLR342W, strain FKS1, stronger effect = lower value 1.02 | locus YLR357W, strain rsc2, stronger effect = lower value 1 | locus YLR370C, strain arc18, stronger effect = lower value 1.02 | locus YLR384C, strain iki3, stronger effect = lower value 0.991 | locus YML120C, strain ndi1, stronger effect = lower value 1.02 | locus YMR058W, strain fet3, stronger effect = lower value 1.01 | locus YMR125W, strain sto1, stronger effect = lower value 1.04 | locus YMR129W, stronger effect = lower value 1 | locus YMR205C, strain PFK2, stronger effect = lower value 0.972 | locus YMR231W, strain pep5, stronger effect = lower value 1 | locus YNL071W, strain lat1, stronger effect = lower value 1 | locus YNL183C, strain NPR1, stronger effect = lower value 0.902 | locus YNL209W, strain ssb2, stronger effect = lower value 1.01 | locus YNL248C, strain rpa49, stronger effect = lower value 1.03 | locus YNL322C, strain KRE1 (second series), stronger effect = lower value 1.06 | locus YNR049C, strain mso1, stronger effect = lower value 1.01 | locus YOR001W, strain rrp6, stronger effect = lower value 0.992 | locus YOR070C, strain gyp1, stronger effect = lower value 1 | locus YOR080W, strain dia2, stronger effect = lower value 0.999 | locus YOR083W, strain WHI5, stronger effect = lower value 1.01 | locus YOR106W, strain vam3, stronger effect = lower value 1.04 | locus YOR231W, strain MKK1, stronger effect = lower value 0.954 | locus YOR265W, strain rbl2, stronger effect = lower value 1 | locus YOR270C, strain vph1, stronger effect = lower value 0.946 | locus YOR290C, strain snf2, stronger effect = lower value 1.05 | locus YPL051W, strain arl3, stronger effect = lower value 1.06 | locus YPL078C, strain atp4, stronger effect = lower value 1.05 | locus YPL106C, strain sse1, stronger effect = lower value 1.02 | locus YPL240C, strain hsp82, stronger effect = lower value 1.01 | locus YPL256C, strain CLN2, stronger effect = lower value 1.01
